These compounds were tested on Sporothrix brasiliensis CBS 133006 (assay: growth inhibition relative to untreated control; higher = more growth inhibition (more antifungal activity), active = 80 or more; extreme values may be limits of the assay). Conditions: 1 µM; 48 h.
Summary of the method: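 The reported figure is percent growth inhibition relative to untreated cells, from quadruplicate runs. Yeast-form cells of the reference isolates at 1 x 10^5 CFU/ml were exposed to library compounds at a final 1 μM for 48 h at 35°C in 5% CO2, and growth was assessed by microscopy and spectrophotometric readings.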

Structure (SMILES)	growth inhibition
FC(F)(F)c1ccc(N(c2cccnc2)C2CCN(c3ccc(C(F)(F)F)cn3)CC2)cc1	0% (inactive)
CNC(=O)c1nn(C)c2c1C(C)(C)Cc1cnc(Nc3ccc(N4CCN(C)CC4)cc3)nc1-2	37.5% (inactive)
O=C(C1CCN(c2cc(-n3cccc3)ncn2)CC1)N1CCc2ccccc2C1	6% (inactive)
COc1cc(C2=NCCN2)cc2cc(-c3ccc(C4=NCCN4)cc3)oc12	17% (inactive)
Cc1cc(C)c2cc(C(=O)NC3CCCCCCC3)[nH]c2c1	6% (inactive)
Cc1ccc(S(=O)(=O)N2CCN(C(=O)c3cc(-c4ccccc4)n[nH]3)CC2)cc1	1.5% (inactive)
CNC(=O)C1Cc2ccccc2N1C(=O)Cc1ccc(F)cc1 (stereo not drawn)	32.2% (inactive)
Cc1ccc2[nH]c3c(NCCN(C)C)ncnc3c2c1	2% (inactive)
Nc1ncnc2c1c(Cc1cccc3ccccc13)nn2CC1CCNCC1	0% (inactive)
O=C(NC1CC1)c1ccc(CSCc2ccccc2Cl)o1	6.25% (inactive)
Nc1ccc(C(=O)Nc2ccc(-c3nc4ccccc4o3)cc2)cc1	5.5% (inactive)
CCN(CC)S(=O)(=O)c1ccc(Cl)c(C(=O)Nc2ccc3nc(C)sc3c2)c1	0.5% (inactive)
CCCCOC(=O)Nc1cc2nc(C3CCCCC3)[nH]c2cc1N1CCCC1	11% (inactive)
O=C(Nc1ccc(C(F)(F)F)c(C(F)(F)F)c1)c1cc(Cl)ccc1O	92.5% (active)
O=C(C1CCN(c2nnc(-n3cccc3)s2)CC1)N1CCC(Cc2ccccc2)CC1	7.5% (inactive)
Cc1ccc2c(c1C)NC(=O)C21NN=C(c2ccccc2)S1 (stereo not drawn)	7.25% (inactive)
Nc1nccc2ccc(-c3ccc4nccn4c3)cc12	5.5% (inactive)
CC(=O)NCC1CN(c2ccc(-c3ccc(CNCc4cn[nH]n4)cc3)c(F)c2)C(=O)O1 (stereo not drawn)	15.5% (inactive)
COc1ccc(S(=O)(=O)Nc2ccc(CN3CCN(C(=O)c4cccc(C#N)c4)CC3)cc2)cc1	4.25% (inactive)

Structure (SMILES)	growth inhibition
CC[C@@H]([C@H](C)O)n1ncn(-c2ccc(N3CCN(c4ccc(OC[C@@H]5CO[C@@](Cn6cncn6)(c6ccc(F)cc6F)C5)cc4)CC3)cc2)c1=O	73% (inactive)
FC(F)(F)c1cnc(Sc2nnc(-c3ccncc3)o2)c(Cl)c1	3.5% (inactive)
COc1ccc(-c2cnc3ccc(NCc4ccc(S(N)(=O)=O)cc4)nn23)cn1	26.8% (inactive)
CC(Oc1cccc(Cl)c1)C(=O)Nc1ccc2oc(-c3ccncc3)nc2c1 (stereo not drawn)	20% (inactive)
c1ccc(-c2nc(NC3CCCCC3)cc(C3CC3)n2)nc1	16.8% (inactive)
Clc1ccc(CCNc2cc(-c3ccccc3)nc3ncnn23)cc1	9.75% (inactive)
CCCNC(=O)N1CCC2(CC1)CC(=O)c1cc(C)ccc1O2	2.25% (inactive)
Cc1cc(Cl)c(S(=O)(=O)N2CCCC2)cc1OCC(=O)NC1CCCCC1	8% (inactive)
C[C@H](C(N)=O)N1CCCC[C@H]1c1ccc(OCc2cccc(F)c2)cc1	6.5% (inactive)
Nc1ncnc2c1ncn2C[C@@H](O)[C@@H](O)C(=O)O	5% (inactive)
O=S(=O)(c1ccc(Cl)cc1)N1CCN(C(=S)NCc2ccco2)CC1	0% (inactive)
O=C(Nc1ccc(N2CCNCC2)nc1)c1oc(-c2ccccc2)nc1C(F)(F)F	15.2% (inactive)
CCc1nc2ccc(C(=O)NCc3ccc4c(c3)OCO4)cn2c1N(C)Cc1cccs1	7% (inactive)
CC(C)(C)OC(=O)N1CCC(Cn2nc(-c3cnc4ccccc4c3)c3c(N)ncnc32)CC1	21.2% (inactive)
COc1ccc2nc(C)cc(OCC(=O)Nc3ccccc3OC)c2c1	6% (inactive)
COc1ccc(-c2nnc3ccc(-c4cccc(C(C)C)c4)cn23)cc1OC	17% (inactive)
Cc1ccc(-c2nc(CN(Cc3ccccn3)C(C)C)cs2)o1	24% (inactive)
COc1cc(C2=NCCN2)ccc1-n1cc(-c2cccc(C3=NCCN3)c2)nn1	18.5% (inactive)
C[C@@H]1[C@H](O)[C@@H](C)/C=C/C=C/C=C/C=C/C=C/C=C/C=C/[C@H](O[C@@H]2O[C@H](C)[C@@H](O)[C@H](N)[C@@H]2O)C[C@@H]2O[C@](O)(C[C@@H](O)C[C@@H](O)[C@H](O)CC[C@@H](O)C[C@@H](O)CC(=O)O[C@H]1C)C[C@H](O)[C@H]2C(=O)O	24% (inactive)
